# Assay results published in paper PMC11006913.
# Assays:
# PRRX1 [1] = target: PRRX1 (Homo sapiens, UniProt P54821 80-166, F113S); assay: PBM; 200 nM protein, PBS; conditions: dsDNA, one strand shown
# PRRX1 [2] = target: PRRX1 (Homo sapiens, UniProt P54821 80-166); assay: PBM; 200 nM protein, PBS; conditions: dsDNA, one strand shown
# Sequence of PRRX1 (Homo sapiens, UniProt P54821 80-166) (P54821 80-166): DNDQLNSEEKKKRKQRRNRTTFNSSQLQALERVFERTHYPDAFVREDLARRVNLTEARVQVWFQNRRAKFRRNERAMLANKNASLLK
# Sequence of PRRX1 (Homo sapiens, UniProt P54821 80-166, F113S) (P54821 80-166 F113S): as the sequence (P54821 80-166) above, with F34S counted along it
Sequence,binding signal (PRRX1 [1]),binding signal (PRRX1 [2])
AACCAATT,"10.4 upbm affinity estimate (log intensity, higher = more binding, comparable within an allelic series)","12.6 upbm affinity estimate (log intensity, higher = more binding, comparable within an allelic series)"
AGCTCGCA,"9.52 upbm affinity estimate (log intensity, higher = more binding, comparable within an allelic series)","9.05 upbm affinity estimate (log intensity, higher = more binding, comparable within an allelic series)"
GAACAGCC,"9.48 upbm affinity estimate (log intensity, higher = more binding, comparable within an allelic series)","9.53 upbm affinity estimate (log intensity, higher = more binding, comparable within an allelic series)"
ACGTCGCC,"9.31 upbm affinity estimate (log intensity, higher = more binding, comparable within an allelic series)","9.36 upbm affinity estimate (log intensity, higher = more binding, comparable within an allelic series)"
GAAAGACC,"9.56 upbm affinity estimate (log intensity, higher = more binding, comparable within an allelic series)","9.45 upbm affinity estimate (log intensity, higher = more binding, comparable within an allelic series)"
CCTGAGGC,"9.1 upbm affinity estimate (log intensity, higher = more binding, comparable within an allelic series)","9.44 upbm affinity estimate (log intensity, higher = more binding, comparable within an allelic series)"
CGTCACCC,"9.47 upbm affinity estimate (log intensity, higher = more binding, comparable within an allelic series)","9.31 upbm affinity estimate (log intensity, higher = more binding, comparable within an allelic series)"
GGCCCTAC,"9.21 upbm affinity estimate (log intensity, higher = more binding, comparable within an allelic series)","9.08 upbm affinity estimate (log intensity, higher = more binding, comparable within an allelic series)"
CGCGGGAC,"9.43 upbm affinity estimate (log intensity, higher = more binding, comparable within an allelic series)","9.4 upbm affinity estimate (log intensity, higher = more binding, comparable within an allelic series)"
AGCACCCT,"9.32 upbm affinity estimate (log intensity, higher = more binding, comparable within an allelic series)","9.38 upbm affinity estimate (log intensity, higher = more binding, comparable within an allelic series)"
AGGTTTAA,"10.1 upbm affinity estimate (log intensity, higher = more binding, comparable within an allelic series)","11.4 upbm affinity estimate (log intensity, higher = more binding, comparable within an allelic series)"
GTGTTAAC,"10.1 upbm affinity estimate (log intensity, higher = more binding, comparable within an allelic series)","11.8 upbm affinity estimate (log intensity, higher = more binding, comparable within an allelic series)"
CGTCTGGA,"9.4 upbm affinity estimate (log intensity, higher = more binding, comparable within an allelic series)","9.19 upbm affinity estimate (log intensity, higher = more binding, comparable within an allelic series)"
CCTACTTA,"10.1 upbm affinity estimate (log intensity, higher = more binding, comparable within an allelic series)","11.6 upbm affinity estimate (log intensity, higher = more binding, comparable within an allelic series)"
GACGTTGC,"9.46 upbm affinity estimate (log intensity, higher = more binding, comparable within an allelic series)","9.38 upbm affinity estimate (log intensity, higher = more binding, comparable within an allelic series)"
CATCGGAC,"9.34 upbm affinity estimate (log intensity, higher = more binding, comparable within an allelic series)","9.14 upbm affinity estimate (log intensity, higher = more binding, comparable within an allelic series)"
AATTCAGG,"9.89 upbm affinity estimate (log intensity, higher = more binding, comparable within an allelic series)","11.3 upbm affinity estimate (log intensity, higher = more binding, comparable within an allelic series)"
CAATTCCC,"9.81 upbm affinity estimate (log intensity, higher = more binding, comparable within an allelic series)","11.3 upbm affinity estimate (log intensity, higher = more binding, comparable within an allelic series)"

Sequence,binding signal (PRRX1 [1]),binding signal (PRRX1 [2])
TTAACAAA,"10.5 upbm affinity estimate (log intensity, higher = more binding, comparable within an allelic series)","12.4 upbm affinity estimate (log intensity, higher = more binding, comparable within an allelic series)"
CGTGTGCA,"9.54 upbm affinity estimate (log intensity, higher = more binding, comparable within an allelic series)","9.31 upbm affinity estimate (log intensity, higher = more binding, comparable within an allelic series)"
TAAACTCA,"10.1 upbm affinity estimate (log intensity, higher = more binding, comparable within an allelic series)","11.1 upbm affinity estimate (log intensity, higher = more binding, comparable within an allelic series)"
AGCCTTTC,"9.3 upbm affinity estimate (log intensity, higher = more binding, comparable within an allelic series)","8.88 upbm affinity estimate (log intensity, higher = more binding, comparable within an allelic series)"
CCGACCCC,"9.1 upbm affinity estimate (log intensity, higher = more binding, comparable within an allelic series)","9.36 upbm affinity estimate (log intensity, higher = more binding, comparable within an allelic series)"
GAATTATC,"10.5 upbm affinity estimate (log intensity, higher = more binding, comparable within an allelic series)","12.9 upbm affinity estimate (log intensity, higher = more binding, comparable within an allelic series)"
ATCATCAC,"10.1 upbm affinity estimate (log intensity, higher = more binding, comparable within an allelic series)","11.5 upbm affinity estimate (log intensity, higher = more binding, comparable within an allelic series)"
CGGAGCGC,"9.18 upbm affinity estimate (log intensity, higher = more binding, comparable within an allelic series)","9.3 upbm affinity estimate (log intensity, higher = more binding, comparable within an allelic series)"
CTGATGAA,"10 upbm affinity estimate (log intensity, higher = more binding, comparable within an allelic series)","11.2 upbm affinity estimate (log intensity, higher = more binding, comparable within an allelic series)"
GCTCTTCC,"9.47 upbm affinity estimate (log intensity, higher = more binding, comparable within an allelic series)","9.1 upbm affinity estimate (log intensity, higher = more binding, comparable within an allelic series)"
CAGAGAGC,"9.56 upbm affinity estimate (log intensity, higher = more binding, comparable within an allelic series)","9.55 upbm affinity estimate (log intensity, higher = more binding, comparable within an allelic series)"
AGATATTA,"10.4 upbm affinity estimate (log intensity, higher = more binding, comparable within an allelic series)","12.2 upbm affinity estimate (log intensity, higher = more binding, comparable within an allelic series)"
CTAGACCC,"9.44 upbm affinity estimate (log intensity, higher = more binding, comparable within an allelic series)","9.31 upbm affinity estimate (log intensity, higher = more binding, comparable within an allelic series)"
CCAAGACG,"9.45 upbm affinity estimate (log intensity, higher = more binding, comparable within an allelic series)","9.18 upbm affinity estimate (log intensity, higher = more binding, comparable within an allelic series)"
ACGCGCGG,"9.42 upbm affinity estimate (log intensity, higher = more binding, comparable within an allelic series)","9.29 upbm affinity estimate (log intensity, higher = more binding, comparable within an allelic series)"
CATATTGG,"10 upbm affinity estimate (log intensity, higher = more binding, comparable within an allelic series)","11.3 upbm affinity estimate (log intensity, higher = more binding, comparable within an allelic series)"
GCTGGACC,"9.41 upbm affinity estimate (log intensity, higher = more binding, comparable within an allelic series)","9.43 upbm affinity estimate (log intensity, higher = more binding, comparable within an allelic series)"
